Test results published in PubChem BioAssay (NCATS).
Several values for one entry are separate records, joined by “and”; a condition that tells them apart may be missing. Identical values can stand only once. Results filed as inconclusive are left out. Entries that show only a call come without a potency. Activity calls are given as the source filed them. Unless noted, calls follow the shape of the dose curve; as a rule, active = well fitted curve in the direction sought with a large enough effect; inconclusive = small, poorly fitted or top-dose-only effect, or another doubt; inactive = no such curve, though single readings can be large; an effect the other way counts as inactive or inconclusive.

Columns and labels:
[1] = Cell Viability - N2a (AID 540); details: N2a mouse neuroblastoma cell viability; activity change, negative = cytotoxicity: at 92.2 µM (top of the series); also: nearly all actives have a fitted effect of over 45% in size
Method in brief: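 Mouse neuroblastoma N2a cells (1500/well) were preincubated 5 hr at 37 °C, then exposed to compounds for 40 hr at 37 °C in complete medium. Viability was read as intracellular ATP by CellTiter-Glo luminescence; AC50 from Hill fits.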

[2] = Cell Viability - H-4-II-E (AID 543); also: nearly all actives have a fitted effect of over 35% in size
Method in brief: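 Rat hepatoma H-4-II-E cells (1500/well) were plated, incubated 5 hr at 37 °C, then exposed to compounds for 40 hr at 37 °C. Cellular ATP was read by CellTiter-Glo luminescence; AC50 came from Hill-equation fits of concentration-response data.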

[3] = Cellular Toxicity (caspase-3) Mesangial (AID 660);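 also: cells exposed to compound for 16 h before the caspase read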
Method in brief: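 Human renal glomerular mesangial cells (1000/well) were treated with compounds for 16 h at 37 °C in complete medium, then caspase 3/7 activity was read by Caspase-Glo luminescence. Data were normalized to DMSO and 100 uM tamoxifen; AC50 from Hill fits.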

[4] = biological target: Cytochrome P450 3A4 (Homo sapiens) (UniProt P08684); assay: qHTS Assay for Inhibitors and Substrates of Cytochrome P450 3A4 (AID 884); also: nearly all actives have a fitted effect of over 50% in size; also: potency is read from the fitted curve at half-maximal effect
Sequence of Cytochrome P450 3A4 (Homo sapiens) (P08684 whole entry, looked up): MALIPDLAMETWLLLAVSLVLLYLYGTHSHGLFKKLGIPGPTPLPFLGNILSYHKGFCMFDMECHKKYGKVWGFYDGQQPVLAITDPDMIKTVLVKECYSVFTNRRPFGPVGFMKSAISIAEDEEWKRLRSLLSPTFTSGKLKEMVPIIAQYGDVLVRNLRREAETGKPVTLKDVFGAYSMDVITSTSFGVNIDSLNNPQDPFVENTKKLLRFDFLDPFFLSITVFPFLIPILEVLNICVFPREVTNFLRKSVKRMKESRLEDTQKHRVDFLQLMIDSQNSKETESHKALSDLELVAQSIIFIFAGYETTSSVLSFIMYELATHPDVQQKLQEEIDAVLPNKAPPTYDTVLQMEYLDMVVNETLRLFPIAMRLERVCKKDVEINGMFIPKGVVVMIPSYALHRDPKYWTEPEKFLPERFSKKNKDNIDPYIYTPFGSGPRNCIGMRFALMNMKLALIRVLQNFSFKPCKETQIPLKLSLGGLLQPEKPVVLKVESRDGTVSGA
Method in brief: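 20 nM human CYP3A4 with 25 uM Luciferin-PPXE (at KM) in 200 mM KPO4, preincubated 10 min with compound; NADPH regeneration started a 60 min RT reaction. Luciferin detected by luminescence, normalized to 57 uM ketoconazole as full inhibition.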

[5] = MultiTox-Fluor Cytotoxicity Assay - LYMP1-002 - Dead Cells (AID 960); also: nearly all actives have a fitted effect of over 60% in size
Method in brief: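 Human lymphoblastoid cells (LYMP1-002), 2500/well in complete medium, were exposed to compounds for 16 hr at 37 C. Dead-cell protease activity was read as bis-AAF-R110 fluorescence (Ex/Em 485/520), normalized to DMSO and 15 uM tetraoctylammonium bromide; AC50 from Hill fits.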

[6] = Cell Viability - LYMP2-004 (AID 966); also: nearly all actives have a fitted effect of over 65% in size
Method in brief: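 Human lymphoblastoid cells (2500/well) in complete medium were treated with compounds for 24 hr at 37 C, then intracellular ATP was measured by CellTiter-Glo luminescence. AC50 values came from Hill-equation fits of concentration-response data.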

[7] = Cell Viability - LYMP2-021 (AID 974);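 also: compound exposure lasts 24 hours at 37 °C; nearly all actives have a fitted effect of over 55% in size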
Method in brief: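 Human lymphoblastoid cells (2500/well) were preincubated 5 hr at 37 C, then exposed to compounds for 24 hr at 37 C in complete medium. Intracellular ATP was read by CellTiter-Glo luminescence; AC50 came from Hill-equation fits of concentration-response data.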

[8] = Cell Viability - LYMP2-012 (AID 982);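 also: cellular ATP by luciferase luminescence where a drop means cytotoxicity; cells exposed to compound for one day before reading; nearly all actives have a fitted effect of over 55% in size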
[9] = Cell Viability - LYMP1-002 - Assay at 40 hr (AID 994); also: nearly all actives have a fitted effect of over 60% in size
Method in brief: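 Human lymphoblastoid cells, 2500/well in complete medium, were preincubated 5 hr at 37 C, then exposed to compounds for 40 hr at 37 C. Intracellular ATP was read by CellTiter-Glo luminescence after 30 min at room temperature; AC50 from Hill-equation fits.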

[10] = biological target: Vitamin D3 receptor (Homo sapiens) (UniProt P11473); assay: qHTS assay for small molecule antagonists of vitamin D receptor signaling (AID 588541; calls by dose curve;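 also: receptor activated by calcitriol during compound treatment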)
Sequence of Vitamin D3 receptor (Homo sapiens) (P11473 whole entry, looked up): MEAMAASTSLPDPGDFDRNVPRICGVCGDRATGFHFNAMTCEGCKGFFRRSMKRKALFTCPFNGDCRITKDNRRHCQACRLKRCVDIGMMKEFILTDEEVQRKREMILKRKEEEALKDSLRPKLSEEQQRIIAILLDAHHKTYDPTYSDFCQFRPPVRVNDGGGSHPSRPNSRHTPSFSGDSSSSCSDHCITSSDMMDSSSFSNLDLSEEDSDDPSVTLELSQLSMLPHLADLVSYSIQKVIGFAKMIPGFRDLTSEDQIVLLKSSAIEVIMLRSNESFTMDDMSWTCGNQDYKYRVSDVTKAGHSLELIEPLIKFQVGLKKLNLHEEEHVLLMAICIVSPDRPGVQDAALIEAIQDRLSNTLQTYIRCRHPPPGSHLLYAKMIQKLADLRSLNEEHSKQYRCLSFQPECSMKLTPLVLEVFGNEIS
Method in brief: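 VDR-UAS-bla HEK293T cells (2000/well, 2% charcoal-stripped FBS) were treated with titrated compounds plus 1-alpha,25-dihydroxyvitamin D3 (50 nM or 3 nM final) for 16 h at 37 C. CCF4 beta-lactamase fluorescence was read; Hill fits gave IC50.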

[11] = biological target: Vitamin D3 receptor (Homo sapiens) (UniProt P11473); assay: qHTS assay for small molecule agonists of vitamin D receptor signaling (AID 588543; calls by dose curve)
Method in brief: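 Measured: β-lactamase reporter activity (CCF4, 405 nm excitation, 460/530 nm emission) in HEK293T VDR-UAS-bla cells after 16 h compound exposure at 37 °C. Normalization against 50 nM 1α,25-dihydroxyvitamin D3 and DMSO; Hill-fit EC50.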

[12] = biological target: Thyroid hormone receptor beta (Homo sapiens) (UniProt P10828); assay: qHTS assay for small molecule agonists of thyroid hormone receptor beta signaling (AID 588545; calls by dose curve)
Sequence of Thyroid hormone receptor beta (Homo sapiens) (P10828 whole entry, looked up): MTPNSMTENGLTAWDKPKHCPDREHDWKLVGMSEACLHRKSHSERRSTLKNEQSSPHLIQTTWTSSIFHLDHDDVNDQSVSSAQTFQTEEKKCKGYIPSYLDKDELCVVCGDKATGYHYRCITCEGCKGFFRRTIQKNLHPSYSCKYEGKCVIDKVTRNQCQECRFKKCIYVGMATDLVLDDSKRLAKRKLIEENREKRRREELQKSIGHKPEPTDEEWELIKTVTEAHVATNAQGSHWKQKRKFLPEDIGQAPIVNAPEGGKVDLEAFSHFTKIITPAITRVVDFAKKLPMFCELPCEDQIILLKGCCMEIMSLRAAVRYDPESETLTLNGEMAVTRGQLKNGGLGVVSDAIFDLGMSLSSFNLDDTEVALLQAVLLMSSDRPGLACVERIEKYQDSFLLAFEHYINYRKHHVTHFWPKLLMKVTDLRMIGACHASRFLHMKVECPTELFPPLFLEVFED
Method in brief: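 Compounds were tested as agonists in TR-UAS-bla-GripTite HEK 293 cells. After 18 hrs at 37 C, CCF4 substrate was added and fluorescence read after 2 hrs at room temperature.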

[13] = qHTS assay for small molecule antagonists of retinoid X receptor alpha signaling (AID 588546; active = well fitted inhibition curve with a large enough effect in the signal ratio, with a control signal flat, not every such curve was filed as active; the % refers to the signal ratio;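 also: cells stimulated with 9-cis-retinoic acid as agonist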); details: HEK293T RXRa-UAS-bla, beta-lactamase ratio, antagonist mode; measured here: W530 green channel, cytotoxicity proxy
Method in brief: (§1)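 Beta-lactamase reporter inhibition, read as CCF4 fluorescence ratio (ex 405, em 460/530 nm) after 2 h at RT. HEK293T UAS-bla cells, 2500/well, were stimulated with 9-cis-RA at 500 or 100 nM final alongside test compound for 18 h at 37 C.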

[14] = biological target: Retinoic acid receptor RXR-alpha (Homo sapiens) (UniProt P19793); assay: as above; details: HEK293T RXRa-UAS-bla, beta-lactamase ratio, antagonist mode
Sequence of Retinoic acid receptor RXR-alpha (Homo sapiens) (P19793 whole entry, looked up): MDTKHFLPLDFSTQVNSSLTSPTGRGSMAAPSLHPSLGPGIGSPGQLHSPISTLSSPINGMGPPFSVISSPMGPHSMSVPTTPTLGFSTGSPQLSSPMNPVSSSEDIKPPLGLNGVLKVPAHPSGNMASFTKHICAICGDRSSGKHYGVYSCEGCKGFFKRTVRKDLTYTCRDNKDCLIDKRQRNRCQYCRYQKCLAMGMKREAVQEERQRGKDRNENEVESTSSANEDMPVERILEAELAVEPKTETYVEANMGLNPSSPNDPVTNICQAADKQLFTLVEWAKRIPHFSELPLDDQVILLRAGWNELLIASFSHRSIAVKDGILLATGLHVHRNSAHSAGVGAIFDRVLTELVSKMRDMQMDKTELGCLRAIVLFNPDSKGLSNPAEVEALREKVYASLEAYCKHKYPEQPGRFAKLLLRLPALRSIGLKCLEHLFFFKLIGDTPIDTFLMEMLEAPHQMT
Method in brief: as §1

[15] = biological target: Tumor necrosis factor (Homo sapiens) (UniProt P01375); assay: qHTS assay to identify small molecules that stimulate Tumor Necrosis Factor-alpha (TNF-alpha) secretion (AID 651757; active = well fitted curve in the direction sought with a large enough effect in the signal ratio; the % refers to the signal ratio)
Sequence of Tumor necrosis factor (Homo sapiens) (P01375 whole entry, looked up): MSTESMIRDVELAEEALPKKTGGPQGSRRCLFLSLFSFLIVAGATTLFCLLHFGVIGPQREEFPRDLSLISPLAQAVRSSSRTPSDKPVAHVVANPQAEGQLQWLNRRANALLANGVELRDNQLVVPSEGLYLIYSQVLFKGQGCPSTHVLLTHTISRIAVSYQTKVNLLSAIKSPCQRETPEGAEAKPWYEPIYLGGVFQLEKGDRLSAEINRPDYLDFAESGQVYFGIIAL
Method in brief: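 THP-1 cells were exposed to compounds for 17 hrs at 37 C, after which secreted TNF-alpha was measured by homogeneous HTRF (TR-FRET) using cryptate- and XL665-labeled anti-TNF-alpha antibodies, read after 3 hr at room temperature.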

[16] = biological target: Nuclear receptor ROR-gamma (Homo sapiens) (UniProt P51449); assay: qHTS assay for small molecule antagonists of the retinoid-related orphan receptor gamma (ROR-gamma) signaling pathway (AID 651802); also: nearly all actives have a fitted effect of over 60% in size
Sequence of Nuclear receptor ROR-gamma (Homo sapiens) (P51449 whole entry, looked up): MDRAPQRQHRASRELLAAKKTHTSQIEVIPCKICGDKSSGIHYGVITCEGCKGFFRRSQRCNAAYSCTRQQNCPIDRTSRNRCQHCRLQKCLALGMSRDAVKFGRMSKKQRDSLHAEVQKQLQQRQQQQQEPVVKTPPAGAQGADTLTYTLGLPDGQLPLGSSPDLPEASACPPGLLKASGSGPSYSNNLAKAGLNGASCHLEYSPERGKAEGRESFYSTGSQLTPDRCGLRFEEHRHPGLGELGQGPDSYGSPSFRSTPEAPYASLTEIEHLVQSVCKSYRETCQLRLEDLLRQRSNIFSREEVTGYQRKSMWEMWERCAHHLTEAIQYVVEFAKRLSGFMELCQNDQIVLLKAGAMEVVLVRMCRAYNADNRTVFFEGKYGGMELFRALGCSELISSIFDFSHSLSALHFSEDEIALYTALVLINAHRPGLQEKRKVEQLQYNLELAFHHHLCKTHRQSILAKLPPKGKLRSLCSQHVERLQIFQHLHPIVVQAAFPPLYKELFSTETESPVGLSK
Method in brief: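 CHO cells carrying TET-inducible ROR-gamma and an ROR response element–luciferase reporter were exposed to compound, then induced with doxycycline. After 16hr at 37C, luminescence was read; lower signal indicates antagonism.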

[17] = qHTS assay for small molecule agonists of the antioxidant response element (ARE) signaling pathway measured by Nrf2-dependant transcriptional activity (AID 720636; active = well fitted curve in the direction sought with a large enough effect in the repeat runs; an effect the other way counts as inactive or inconclusive)
Method in brief: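 ARE-luc HepG2 cells carrying an Nrf2-responsive luciferase reporter, in medium with 1% dialyzed FBS, exposed to compound for 16 hr at 37 C, 5% CO2. Luminescence read 30 min after ONE-Glo addition.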

[18] = qHTS assay for small molecule antagonists of the retinoid-related orphan receptor gamma (ROR-gamma) signaling pathway - cell viability counter screen (AID 720652; active = well fitted curve in the direction sought with a large enough effect in the repeat runs; an effect the other way counts as inactive or inconclusive;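 also: compound exposure lasted 16 hr before ATP read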)
Method in brief: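 Counter screen in CHO cells carrying TET-inducible ROR-gamma and an ROR response element-luciferase reporter; cells plated 5 hr, compound pinned, doxycycline added, then 16 hr at 37 C. Viability read as intracellular ATP by CellTiter-Glo luminescence.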

[19] = qHTS assay for small molecule activators of the human pregnane X receptor (PXR) signaling pathway (AID 720659; call rule not given here)
[20] = Cellular Toxicity (caspase-3) NIH 3T3 (AID 666);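 also: caspase signal read after 16 h compound exposure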
Method in brief: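 Mouse NIH 3T3 fibroblasts (1000 cells/well) were treated with compound for 16 hr at 37°C in complete medium; caspase-3/7 activity was read by Caspase-Glo luminescence. Normalized to DMSO and 100 uM tamoxifen; AC50 from Hill fits.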

Row | Structure (SMILES) | Potency [1] | Potency [2] | outcome [3] | Potency [4] | Potency [5] | Potency [6] | Potency [7] | Potency [8] | Potency [9] | outcome [10] | outcome [11] | Potency [12] | max response [13] | max response [14] | outcome [15] | Potency [16] | Potency [17] | Potency [18] | outcome [19] | Potency [20]
1 | O=C(O)c1cc(Cl)ccc1Cl | inactive | inactive | inactive | inactive | inactive | inactive | inactive | inactive | inactive | inactive | inactive | inactive | -9.46% | -2.77% (inactive) | inactive | inactive | inactive | inactive | inactive | 
2 | CC(=O)[O-].CC(=O)[O-].CC(=O)[O-].[Cr+3] | inactive | inactive |  | inactive | inactive | inactive | inactive | inactive | inactive |  |  | inactive | -2.43% | 18.8% (inactive) | inactive |  | inactive | inactive |  | inactive
3 | Nc1ccc(-c2ccc(N)cc2)cc1 | inactive |  | inactive |  | inactive | inactive | inactive | inactive | inactive | inactive | inactive |  | -2.33% | 0.312% (inactive) |  | inactive | inactive | inactive | inactive | inactive
4 | CCC#N | inactive | inactive | inactive | inactive | inactive | inactive | inactive | inactive | inactive | inactive | inactive | inactive | 15.9% | 10.5% (inactive) | inactive | inactive | inactive | inactive | inactive | inactive
5 | O=S(=O)(O)F | inactive | inactive | inactive | inactive | inactive | inactive |  | inactive | inactive | inactive | inactive | inactive | -2.92% | 39.7% (inactive) | inactive |  | inactive | inactive | inactive | inactive
6 | Nc1ccc(-c2ccccc2)cc1 | inactive | inactive | inactive | 12.6 µM (active) | inactive | inactive | inactive | inactive | inactive | inactive | inactive | inactive | -4.26% | -7.2% (inactive) | inactive | inactive |  | inactive | inactive | inactive
7 | CC(C)[C@]12CC(=O)[C@H](C)[C@H]1C2 | inactive | inactive | inactive | inactive | inactive | inactive | inactive | inactive | inactive | inactive | inactive | inactive | -7.72% and -9.15% | 7% (inactive) and 0.913% (inactive) | inactive | inactive | inactive | inactive | inactive | inactive
8 | CCOP(=O)(OCC)OCC | inactive | inactive | inactive | inactive | inactive | inactive | inactive | inactive | inactive | inactive | inactive | inactive | 9.41% and -13.4% | 10.3% (inactive) and -4.1% (inactive) | inactive | inactive | inactive | inactive | inactive | inactive
9 | CCN(CC)N=O | inactive | inactive |  | inactive | inactive | inactive | inactive | inactive | inactive | inactive | inactive | inactive | -3.04% | 1.08% (inactive) | inactive | inactive | inactive | inactive | inactive | inactive
10 | CN(C)c1ccccc1 | inactive | inactive |  | inactive | inactive | inactive | inactive | inactive | inactive | inactive | inactive | inactive | 5.14% | 5.23% (inactive) | inactive |  | inactive | inactive | inactive | inactive
11 | c1ccc(OCC2CO2)cc1 (stereo not drawn) | inactive | inactive | inactive | inactive | inactive | inactive | inactive | inactive | inactive | inactive | inactive |  | 6.84% | -20.9% (inactive) | inactive | inactive | inactive | inactive | inactive | inactive
12 | Clc1cccc2ccccc12 | inactive | inactive | inactive | inactive | inactive | inactive | inactive | inactive | inactive | inactive | inactive | inactive | -3.08% | -3.67% (inactive) | inactive | inactive | inactive | inactive | inactive | inactive
13 | Cc1ccc(N)cc1N | inactive | inactive | inactive | inactive |  | inactive | inactive | inactive | inactive | inactive | inactive | inactive | -0.584% and 0.527% | 9.25% (inactive) and -0.891% (inactive) |  | inactive | inactive | inactive | inactive | inactive
14 | Cl/C=C/Cl | inactive | inactive |  | inactive | inactive | inactive | inactive | inactive | inactive | inactive | inactive | inactive | -8.73% | 6.16% (inactive) | inactive | inactive | inactive | inactive | inactive | inactive
15 | Cc1ccc2c(C)cccc2c1 | inactive | inactive | inactive | inactive |  | inactive | inactive | inactive | inactive | inactive |  | inactive | 4.96% | 4.66% (inactive) | inactive | inactive | inactive | inactive | inactive | inactive
16 | CCCCC(=O)Cl | inactive | inactive | inactive | inactive | inactive | inactive | inactive | inactive | inactive | inactive | inactive | inactive | -10.8% | -9.41% (inactive) | inactive | inactive | inactive | inactive | inactive | inactive
